In PubChem BioAssay AID1159580 (chemical genetic matrix, 2015):
Where “and” joins values, the source holds several entries; their conditions need not be identical. Equal values may be shown once. Hit rate of the full screen: of about 5,500 compounds, about 2,000 (36%) were called active. About 18% were inconclusive and are not listed. Rule as the data show it: active = normalized growth mostly below about 0.91 (no sharp cut-off); inconclusive = no clear call, values can overlap the other calls; inactive = mostly above about 0.92. This is one part of the list.

Assay: chemical genetic growth profiling, strain panel (AID 1159580);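 also: tested at 20 µM; growth read once vehicle control cultures reached saturation at 30 °C; 1 = growth at the plate median or of vehicle wells; lower values mean less growth of the strain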
Conditions: S. cerevisiae deletion strains, growth OD

Measured: normalized growth

NC(=O)c1ccccc1O
inactive: locus YAL021C, strain ccr4, hits give low values 0.988 | locus YAL026C, strain drs2, hits give low values 0.996 | locus YAL030W, strain snc1, hits give low values 0.966 | locus YBL061C, strain skt5, hits give low values 0.97 | locus YBR009C, strain hhf1, hits give low values 1.04 | locus YBR021W, strain FUR4, hits give low values 1.04 | locus YBR023C, strain chs3, hits give low values 0.987 | locus YBR171W, strain sec66, hits give low values 0.959 | locus YBR229C, strain ROT2, hits give low values 0.999 | locus YBR231C, strain swc5, hits give low values 0.988 | locus YBR279W, strain paf1, hits give low values 0.997 | locus YCL011C, strain gbp2, hits give low values 0.956 | locus YCL016C, strain dcc1, hits give low values 1.01 | locus YCL029C, strain bik1, hits give low values 1.02 | locus YCL061C, strain MRC1, hits give low values 0.963 | locus YCL069W, strain vba3, hits give low values 0.974 | locus YCR088W, strain abp1, hits give low values 0.974 | locus YDL005C, strain med2, hits give low values 0.972 | locus YDL035C, strain GPR1, hits give low values 1.01 | locus YDL040C, strain nat1, hits give low values 0.984 | locus YDL074C, strain BRE1, hits give low values 0.997 | locus YDL101C, strain DUN1, hits give low values 1.01 | locus YDL134C, strain PPH21, hits give low values 1 | locus YDL185W, strain tfp1, hits give low values 1.01 | locus YDL192W, strain arf1, hits give low values 1.01 | locus YDR001C, strain nth1, hits give low values 0.967 | locus YDR069C, strain doa4, hits give low values 0.952 | locus YDR101C, strain arx1, hits give low values 1 | locus YDR137W, strain rgp1, hits give low values 0.964 | locus YDR159W, strain sac3, hits give low values 0.985 | locus YDR162C, strain NBP2, hits give low values 1.01 | locus YDR195W, strain ref2 0.927 | locus YDR297W, strain sur2, hits give low values 0.981 | locus YDR318W, strain mcm21, hits give low values 1.01 | locus YDR334W, strain swr1, hits give low values 0.935 | locus YDR335W, strain msn5, hits give low values 0.947 | locus YDR388W, hits give low values 1.01 | locus YDR392W, strain spt3, hits give low values 1.05 | locus YDR502C, strain sam2, hits give low values 0.997 | locus YEL003W, strain gim4, hits give low values 0.981 | locus YEL037C, strain rad23, hits give low values 0.976 | locus YEL061C, strain CIN8 (second series), hits give low values 0.98 | locus YEL061C, strain CIN8, hits give low values 1 | locus YER015W, strain faa2, hits give low values 1.01 | locus YER016W, strain bim1, hits give low values 1.01 | locus YER110C, hits give low values 1.01 | locus YER111C, strain swi4, hits give low values 0.97 | locus YER155C, strain BEM2 (second series), hits give low values 0.929 | locus YER155C, strain BEM2, hits give low values 1.01 | locus YER167W, strain BCK2, hits give low values 1.01 | locus YFR010W, strain ubp6, hits give low values 0.96 | locus YGL078C, strain dbp3, hits give low values 1 | locus YGL086W, strain mad1, hits give low values 0.998 | locus YGL167C, strain pmr1, hits give low values 0.961 | locus YGL173C, strain kem1, hits give low values 0.968 | locus YGL227W, strain vid30, hits give low values 0.975 | locus YGL240W, strain doc1, hits give low values 0.981 | locus YGL248W, strain PDE1, hits give low values 1 | locus YGL253W, strain hxk2, hits give low values 0.997 | locus YGR135W, strain pre9, hits give low values 1.02 | locus YGR229C, strain SMI1, hits give low values 1.01 | locus YGR252W, strain gcn5, hits give low values 1.03 | locus YHR013C, strain ard1, hits give low values 0.988 | locus YHR027C, strain rpn1, hits give low values 0.991 | locus YHR030C, strain SLT2, hits give low values 1 and 1.07 | locus YHR079C, strain IRE1 (second series), hits give low values 1.02 | locus YHR079C, strain IRE1, hits give low values 1.06 | locus YHR094C, strain hxt1, hits give low values 1 | locus YHR129C, strain ARP1, hits give low values 1.01 | locus YHR142W, strain chs7, hits give low values 0.946 | locus YHR200W, strain rpn10, hits give low values 1 | locus YIL066C, strain RNR3, hits give low values 0.993 | locus YIL073C, strain SPO22, hits give low values 1.05 | locus YIL125W, strain kgd1, hits give low values 1 | locus YIR030C, strain dcg1, hits give low values 1.01 | locus YJL092W, strain hpr5, hits give low values 0.96 | locus YJL095W, strain BCK1 (second series), hits give low values 0.973 | locus YJL095W, strain BCK1, hits give low values 1 and 1.05 | locus YJL115W, strain asf1, hits give low values 0.985 | locus YJL129C, strain trk1, hits give low values 0.992 | locus YJL134W, strain LCB3, hits give low values 1 | locus YJL154C, strain vps35, hits give low values 0.965 | locus YJL164C, strain tpk1, hits give low values 1 | locus YJL166W, strain qcr8, hits give low values 0.924 | locus YJL168C, strain set2, hits give low values 1.01 | locus YJL187C, strain SWE1 (second series), hits give low values 1.01 | locus YJL187C, strain SWE1, hits give low values 0.989 | locus YJR043C, strain POL32, hits give low values 0.985
